High-throughput results: PubChem, National Center for Advancing Translational Sciences (NCATS)
Most compounds without a hit are left out; they make up all but 13% or so of the library.
LASV entry inh: blocks Lassa virus binding to or entry into cells | Lassa virus pseudotype entry inhibition, cell reporter | Potency, µM (top dose mostly 37.9 µM), most hits filed as inhibitors | actives 1.2% (n = 300,000); calls by dose curve; tested in HEK293 cells; further: nearly all actives have a fitted effect of over 50% in size
HCV inh: HCV inhibition; Huh7.5.1 HCVcc-Cre infection, luciferase reporter, 44 h; Potency, µM (series often up to 41.8 µM), actives largely listed as inhibitors; actives 3.4% (n = 340,000); AID 651820; active means well fitted inhibition curve with a large enough effect; inconclusive means small, poorly fitted or top-dose-only effect, or another doubt; inactive means no such curve, though single readings can be large or run the other way
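Compounds are dispensed onto cells plated 4 h earlier at 1,000 per well, with HCVcc-Cre virus (about 0.5 moi) added next. Following 44 h of culture, luminescent signal is measured for 15 sec after 15 min with substrate at room temperature.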
Shiga toxin inh: blocks Shiga toxin action in Vero cells; AID 2315; actives 9.2% (n = 290,000); Vero cells, Shiga toxin protein synthesis inhibition reporter; inhibition, % at 38.7 µM; in the data active means inhibition mostly above about 28%, no sharp cut-off; inactive means mostly below about 43%
FMDV inh: blocks foot and mouth disease virus | FMDV antiviral cell-based qHTS | Potency, µM (top dose mostly 57.9 µM), usual class: inhibitors | actives 1.2% (n = 410,000); calls by dose curve; tested in HEK293T cells; further: read-out not given here; nearly all actives have a fitted effect of over 45% in size
MARV entry inh: blocks Marburg virus binding to or entry into cells; actives 1.8% (n = 300,000); Marburg virus pseudotyped entry inhibition, cell reporter; Potency, µM (highest dose often 37.8 µM), actives largely listed as inhibitors; AID 540276; calls by dose curve; tested in HEK293 cells
CHX counter: counter-screen hit for Shiga toxin inhibitors, cycloheximide | cell reporter, cycloheximide protein synthesis inhibition counterscreen | max response, % | actives 12% (n = 300,000) | AID 2314; in the data active means max response mostly above about 13%, no sharp cut-off; inactive means mostly below about 14%; further: read at 38.3 µM for the half of the compounds with a filed dose
Large screens that a line does not name were inactive.

N#Cc1ccc(NC(=O)Cn2cnc([N+](=O)[O-])c2)cc1	none
O=[N+]([O-])c1cccc(-c2ccc(SCc3ccccn3)nn2)c1	Shiga toxin inh 56.4, CHX counter 36.5
CC[n+]1c(-c2ccccc2)c2cc(N)ccc2c2ccc(N)cc21	LASV entry inh inconclusive, HCV inh inconclusive, FMDV inh 40µM, MARV entry inh inconclusive
Cc1ccc2[nH]c(CN3CCC(CO)(CC4CCCCO4)CC3)c(C)c2c1 (stereo unspecified)	LASV entry inh 5.01µM, MARV entry inh inconclusive
CCOC(=O)c1c(C)c(C(=O)NCc2cccnc2)c(C)n1C	none
CCOc1ccc(NS(=O)(=O)c2ccc(C(=O)N(CC)CC(=O)NCc3cccs3)cc2)cc1	LASV entry inh inconclusive, MARV entry inh inconclusive
Cc1ccc(C(=O)O/N=C2\CCCc3ccccc32)cc1	Shiga toxin inh 61.9, CHX counter 17.8
CCNc1nc(C)c2cc(Br)c(=O)n(CC)c2n1	LASV entry inh inconclusive, HCV inh 8.9µM, MARV entry inh inconclusive
CCC(=O)N1c2ccccc2C(C)(c2ccccc2)CC1(C)C (stereo unspecified)	none (no result: HCV inh, Shiga toxin inh, CHX counter)
COc1cc(OC)cc(C(=O)Nc2ccccc2C(=O)N2CCCC2)c1	Shiga toxin inh 60, CHX counter 30
Nc1ccc(CN2CCCCCC2)cc1	none
CCOc1ccc(-c2nc(-c3ccccc3)no2)cc1OCC	HCV inh inconclusive, Shiga toxin inh 70, CHX counter 29 (no result: LASV entry inh, MARV entry inh)
O=S(=O)(c1ccc2ccccc2c1)N1CCN(CCO)CC1	none
O=C(/C=C/c1cccs1)Nc1nc(-c2ccccc2)cs1	HCV inh 22.4µM, Shiga toxin inh 62.7, MARV entry inh inconclusive, CHX counter 40.0
COc1cccc(NC(=O)C(Cc2ccccc2)NC(=O)C2CCC(C)CC2)c1 (stereo unspecified)	none
COc1ccc(-c2nn(-c3ccccc3)cc2/C=N/O)cc1OC	HCV inh inconclusive (no result: LASV entry inh, MARV entry inh)
CCCn1c(SC2C(=O)CC(C)(C)CC2=O)nc2c1c(=O)n(C)c(=O)n2C	none (no result: FMDV inh)
Cc1cccc2nc(CSc3nnc(N)s3)cn12	Shiga toxin inh 65.2, CHX counter 22.1
O=S1(=O)N[C@@H](Cc2ccccc2)COc2cccc(N3CCC[C@H]3CO)c21	none (no result: LASV entry inh, HCV inh, Shiga toxin inh, MARV entry inh, CHX counter)
Cc1cccc(C(=O)Nc2cc(OCc3cccc(F)c3)c(Cl)cc2Cl)c1	CHX counter 16
CC(=O)c1cccc(NC(=O)NCCc2ccc(Cl)cc2)c1	Shiga toxin inh 38, MARV entry inh inconclusive
COc1ccc(NC(=O)c2ccc3[nH]c(C)c(C)c3c2)cc1	Shiga toxin inh 48, CHX counter 39 (no result: LASV entry inh, MARV entry inh)
CNCCNS(=O)(=O)c1cccc2cnccc12	MARV entry inh inconclusive (no result: HCV inh, Shiga toxin inh, CHX counter)
COc1cc(Cl)c(C)cc1NC(=O)c1cccc(OC)c1OC	HCV inh inconclusive, MARV entry inh inconclusive, CHX counter 30
Cc1cc(NC(=O)CN2CCCC(C)C2)no1 (stereo unspecified)	Shiga toxin inh 49, CHX counter 13
Cc1ccccc1C(=O)N1c2ncnn2C2(CCCCC2)[C@@H]2CCCC[C@@H]21	FMDV inh inconclusive (no result: HCV inh, Shiga toxin inh, CHX counter)
Cc1cc(Cn2nnc3ccccc32)c(O)c(C(C)(C)C)c1	HCV inh 10µM (no result: LASV entry inh, Shiga toxin inh, MARV entry inh, CHX counter)
O=C(NOCc1ccccc1)c1ccc([N+](=O)[O-])cc1	LASV entry inh inconclusive, MARV entry inh inconclusive (no result: Shiga toxin inh, CHX counter)
Cc1cccc(N2CCN(C(=O)c3c(Cl)cnn3C)CC2)c1C	LASV entry inh 11.2µM, HCV inh inconclusive, FMDV inh inconclusive, MARV entry inh inconclusive
COc1cc(NC(=S)Nc2cccc(C)n2)cc(OC)c1OC	none (no result: LASV entry inh, MARV entry inh)
Cc1ccc(Nc2nc(N3CCOCC3)nc(N3CCOCC3)n2)cc1	HCV inh inconclusive, MARV entry inh 1.16µM, CHX counter 14.1
N/C(=N\OC(=O)C1CCCCC1)c1cccc([N+](=O)[O-])c1	LASV entry inh inconclusive, Shiga toxin inh 106.0, CHX counter 66.3
CCN(CCn1cccn1)C(=O)c1cc(COc2c(F)cccc2F)on1	MARV entry inh inconclusive
CCOC(=O)c1c(-c2ccc(C)cc2)cn2ccccc12	HCV inh 10µM
COc1ccc2c(c1)Cc1sc(NC(=O)c3cccs3)nc1-2	HCV inh inconclusive, Shiga toxin inh 149, MARV entry inh inconclusive, CHX counter 74
COc1cc2ncn(-c3cc(OC(C)c4ccccc4Cl)c(C(N)=O)s3)c2cc1OC (stereo unspecified)	LASV entry inh 2.5µM (no result: HCV inh, Shiga toxin inh, FMDV inh, MARV entry inh, CHX counter)
COc1ccc(NC(C)=O)cc1NC(=O)c1cccc(S(=O)(=O)N2CCc3ccccc32)c1	HCV inh 10µM (no result: LASV entry inh, Shiga toxin inh, MARV entry inh, CHX counter)
O=[N+]([O-])c1ccccc1-c1cc(-c2ccccc2)cc(-c2ccccc2)[n+]1Cc1ccccc1Cl	HCV inh 3.55µM, FMDV inh inconclusive (no result: LASV entry inh, Shiga toxin inh, MARV entry inh, CHX counter)
CCc1c(C)nc2ncnn2c1NCCc1ccc(OC)cc1	LASV entry inh inconclusive, HCV inh 5.62µM, FMDV inh 11.2µM, MARV entry inh inconclusive
Cc1sc(NC(=O)C2CSC3(C)CCC(=O)N23)nc1-c1ccc(F)cc1 (stereo unspecified)	LASV entry inh inconclusive, HCV inh 14.1µM, MARV entry inh inconclusive
O=c1c2ccccc2[nH]c(=S)n1Cc1ccccc1	none (no result: Shiga toxin inh)
CC(On1c(-c2ccccc2)nc2ccc(Cl)cc21)C(=O)O (stereo unspecified)	LASV entry inh inconclusive, Shiga toxin inh 55.8, CHX counter 28.2
O=C(CC(c1ccccc1)c1ccccc1O)NCCN1CCOCC1 (stereo unspecified)	none
C/C(=N\NC(=O)c1ccc(C)cc1)c1c(C)[nH]n(-c2ccccc2)c1=O	CHX counter 30 (no result: LASV entry inh, MARV entry inh)
COc1ccc(/C=C/C(=O)OC2CCCN(C)C2)cc1 (stereo unspecified)	Shiga toxin inh 47.8, CHX counter 25.7 (no result: LASV entry inh, MARV entry inh)
CC(C)c1cc(C(=O)NC2CCCCC2)no1	Shiga toxin inh 11, MARV entry inh inconclusive, CHX counter 35
COC(CN(C)S(=O)(=O)c1cc2c3c(c1)CCC(=O)N3CCC2)OC	none (no result: LASV entry inh, MARV entry inh)
Oc1ccccc1N1CCN(c2ncccn2)CC1	LASV entry inh inconclusive
CN(Cc1cnn(C)c1)C(=O)c1cc(COc2c(F)cccc2F)on1	CHX counter 19
O=S(=O)(NC1CCCC1)c1ccc(S(=O)(=O)N2CCc3ccccc32)cc1	LASV entry inh inconclusive, HCV inh inconclusive, FMDV inh inconclusive, MARV entry inh inconclusive
O=C(c1c(Cl)cccc1Cl)N1CCN(c2ccccn2)CC1	none
COC(=O)N1CCCCC1c1cc(C(=O)Nc2ccc3c(c2)OCO3)no1 (stereo unspecified)	none (no result: LASV entry inh, HCV inh, Shiga toxin inh, MARV entry inh, CHX counter)
CC(=O)Nc1ccc(C2=NN(Cc3nnc(-c4ccccc4)o3)C(=O)SC2)cc1	LASV entry inh inconclusive, Shiga toxin inh 16.4
O=C(CCC(=O)Nc1ccc(Cl)cc1Cl)N/N=C/c1ccc([N+](=O)[O-])o1	LASV entry inh inconclusive, HCV inh inconclusive, Shiga toxin inh 38, MARV entry inh inconclusive
CC1CCCC(NC(=S)Nc2ccc(SC(F)F)cc2)C1C (stereo unspecified)	LASV entry inh inconclusive, HCV inh 31.6µM, MARV entry inh inconclusive, CHX counter 25.1
Cc1ccc(-c2nnc(N3CCC(C)CC3)c3ccccc23)cc1C	HCV inh inconclusive, FMDV inh 20µM
